HttQ103 aggreg: qHTS Multiplex Assay to Identify Dual Action Probes in a Cell Model of Huntington: Aggregate Formation (GFP); PC12 HttQ103-GFP aggregates, Acumen cytometry, 40 h; Potency, µM (doses to about 46.1 µM), for the others: at the top dose activity change, negative = inhibition, most hits filed as inhibitors; 220,000 compounds, 1.1% hits; note: potency is the fitted concentration of half-maximal effect; % is set by controls: 0 for no effect and ±100 for the full control effect; nearly all actives have a fitted effect of over 60% in size
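Aggregate formation scored by laser-scanning cytometer (488 excitation, 500–530 emission) in lysed PC12 cells expressing Q103-GFP after 100 nM tebufenozide induction; library tested in dose series, with ATPLite reagent added in the multiplex.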
HTT ATP protect: qHTS Multiplex Assay to Identify Dual Action Probes in a Cell Model of Huntington: Cytoprotection (ATP). 230,000 compounds, 0.14% hits. PC12 HTT-Q103 induced, cytoprotection, ATP luminescence, 40 h. Potency, µM (top dose mostly 56.4 µM), for the others: cytoprotection (ATP increase), most hits filed as activators; note: potency is the fitted concentration of half-maximal effect; % of control where 0% means no effect; nearly all actives have a fitted effect of over 45% in size
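Rat PC12, Q103 Htt exon1-GFP fusion, ecdysone promoter; tebufenozide inducer 100 nM final; compound titration; qHTS, 1500 cells/well; ATPlite luminescent read.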
Coupling enz: qHTS Assay for Inhibitors of Fructose-1,6-bisphosphate Aldolase from Giardia Lamblia: Coupling assay counterscreen | coupling enzyme system counterscreen, AmpLite Red fluorescence | activity change, negative = inhibition, % at 58.2 µM, hits read low | 290,000 compounds, 0.67% hits | AID 2472, 2010; in the data active = activity change below about -30%; note: % is set by controls: 0 for no effect and ±100 for the full control effect
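Activity here indicates interference with the coupling reaction, not aldolase inhibition. Compounds at 57.5 uM final met coupling enzymes for 10 min at RT; substrate and AmpLite Red detection followed, with a 525/598 nm fluorescence read after 20 min.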
TRb SRC2 PPI: qHTS for Inhibitors of the Interaction of Thyroid Hormone Receptor and Steroid Receptor Coregulator 2. Thyroid hormone receptor beta (Homo sapiens), P10828. AID 1469, 2008. Potency, µM (highest dose often 106 µM), for the others: top-dose activity change, negative = inhibition, most hits filed as inhibitors. TRbeta-SRC2 peptide binding, fluorescence polarization; receptor liganded with 1 µM T3. 280,000 compounds, 0.065% hits;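 note: potency is the fitted concentration of half-maximal effect; plate controls were bound peptide for no effect and peptide without receptor for full effect; nearly all actives have a fitted effect of over 50% in size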
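TRb LBD 0.6 uM + Texas Red SRC2 peptide 20 nM, 1 uM T3, Tris buffer w/ 5% DMSO; compound pinned, 5 h RT; FP read ex 555/em 632; normalized to unbound and bound controls.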
JMJD2E inh: qHTS Assay for Inhibitors of Human Jumonji Domain Containing 2E (JMJD2E); AID 2147, 2009; Potency, µM (highest dose often 57.1 µM), for inactives: at the top dose activity change, negative = inhibition, usual class: inhibitors; JMJD2E catalytic domain, FDH-coupled NADH fluorescence (FDH is formaldehyde dehydrogenase); Lysine-specific demethylase 4E (Homo sapiens), B2RXH2; 230,000 compounds, 1.6% hits; active = well fitted inhibition curve with a large enough effect, not every such curve was filed as active; inconclusive = small, poorly fitted or top-dose-only effect, or another doubt; inactive = no such curve, though single readings can be large or run the other way;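 note: potency is the fitted concentration of half-maximal effect; 0% = wells with enzyme and -100% = buffer wells without enzyme; nearly all actives have a fitted effect of over 50% in size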
Target sequence (B2RXH2 1-337 limits assumed): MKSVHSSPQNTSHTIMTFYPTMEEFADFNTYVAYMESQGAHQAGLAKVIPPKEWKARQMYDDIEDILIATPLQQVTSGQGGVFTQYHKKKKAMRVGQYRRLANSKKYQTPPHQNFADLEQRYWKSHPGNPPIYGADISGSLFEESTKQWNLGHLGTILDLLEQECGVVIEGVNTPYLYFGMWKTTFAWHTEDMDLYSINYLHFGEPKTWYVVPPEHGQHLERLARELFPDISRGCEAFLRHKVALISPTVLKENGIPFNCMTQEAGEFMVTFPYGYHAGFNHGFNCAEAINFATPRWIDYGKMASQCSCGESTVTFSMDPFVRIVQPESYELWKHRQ
TR SRC2 fluor cs: Total Fluorescence Counterscreen for Inhibitors of the Interaction of Thyroid Hormone Receptor and Steroid Receptor Coregulator 2 | TRb/SRC2 Texas Red total fluorescence interference | Potency, µM (highest dose often 106 µM), without a hit: at the top dose fluorescence change, negative = quenching | AID 1479, 2009 | 280,000 compounds, 0.29% hits; active = well fitted curve in either direction with a large enough effect; inconclusive = small, poorly fitted or top-dose-only effect; note: potency is the fitted concentration of half-maximal effect; % is set by controls: 0 for no effect and ±100 for the full control effect
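Human TRβ ligand-binding domain (0.6 uM) and Texas Red SRC2 peptide (20 nM) in Tris buffer with 1 uM T3 and 5% DMSO were incubated with pinned compound for 5 hr at ambient temperature. Total fluorescence was computed as S + 2P (555/632 nm).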
Active calls of the source: *; ? = inconclusive; . = no result given; ! = a repeat was not active; [ ] = dose if it differs, or a comment. The list is not random: actives were taken first. Their share in the collection is about 2%. Unless noted, calls come from the whole dose curve; as a rule, active = well fitted curve in the direction sought with a large enough effect; inconclusive = small, poorly fitted or top-dose-only effect, or another doubt; inactive = no such curve, though single readings can be large; an effect the other way counts as inactive or inconclusive.

SMILES	HttQ103 aggreg	HTT ATP protect	Coupling enz	TRb SRC2 PPI	JMJD2E inh	TR SRC2 fluor cs
Cc1cc(OCc2cccc(Cl)c2)c(C)cc1CN1CCOCC1	?	1.12µM*	1.7	3.3%	-2.5%	1.8%
COc1ccc(OC)c(/C=C(\C#N)c2nc(-c3ccc(F)cc3)cs2)c1	.	.	.	2.0%	.	-7.8%
Cc1cc(Nc2ccccc2)n(-c2ccccc2)n1	2.7%	-5.2%	3.8	-13.9%	-4.5%	0.2%
Cc1ccc(-n2c(/C=C/c3c(C)n(C)c4ccccc34)nc3ccccc3c2=O)cc1	.	.	.	4.7%	.	7.6%
Cc1oc2ncn(C)c(=O)c2c1C(=O)NC(C)c1ccccc1 (centres undefined)	.	.	.	-29.5%	.	0.282µM*[quencher]
CC(C)C(=O)Nc1cccc(C(=O)Nc2nnc(C(F)(F)F)s2)c1	.	.	.	-5.7%	.	-0.5%
CN(C1=C(N2CCOCC2)C(=O)c2ccccc2C1=O)c1ccccc1	-25.3%	-22.1%[10 µM]	-40.5*	-4.2%	-1.0%	-3.4%
COc1cccc2c1C(=O)C=C(C)C2=O	14.1µM*	8.5%[0.074 µM]	-38.8*	7.5%	-13.0%	-6.3%
O=C1C(NS(=O)(=O)c2cccs2)=C(N2CCOCC2)C(=O)c2ccccc21	-0.3%[9.22 µM]	5.8%[10 µM]	-24.2	-2.8%	-28.3%	-2.5%
CC(C)(C)NC(=O)C(c1cccnc1)N(C(=O)c1ccc(Cl)nc1)C1CCCC1 (centres undefined)	6.8%[9.22 µM]	-13.4%[10 µM]	-50.9*	-10.3%[53 µM]	0.1%	-2.0%[53 µM]
CN1CCc2c(cc(O)c(O)c2Cl)[C@H](c2cccc(Cl)c2)C1	.	-1.2%[1.9 µM]	.	.	.	.
[O-]/C(=C(\C(=S)Nc1cccc2ccccc12)[n+]1ccccc1)c1ccc(OC(F)F)cc1	-0.5%	-11.6%[10 µM]	-40.5*	3.5%	?	-0.9%
CN(CC(=O)Nc1ccc(C#N)cc1)Cc1ccc(Cl)cc1	-21.3%	16.1%[10 µM]	-0.7	4.6%	0.5%	3.7%
CCCCN=C1NN=C(c2cc3ccccc3o2)CS1	10.9%	.	3.6	-0.7%	25.1µM*	-5.0%
CCCn1c2ccccc2c2cnn(CC(=O)Nc3cc(C)c(Cl)cc3OC)c(=O)c21	.	.	.	-3.9%	.	20µM*[quencher]
CCS(=O)(=O)N1CC(=O)N(c2cc(C)ccc2C)C(C)(C(=O)NC2CCCCC2)C1 (centres undefined)	.	.	.	-5.0%	.	-2.7%
CN(Cc1ccccc1)C(=O)c1ccc2c(c1)N(Cc1ccccc1Cl)C(=O)c1ccccc1S2	.	.	.	2.2%	.	0.7%
COC(=O)C(C(=O)OC)[C@@H]1c2ccccc2[C@H]2C(=C[C@@H](C)[C@H]3C(=O)N(c4ccccc4)C(=O)[C@H]32)N1C(=O)OC	.	-33.3%[10 µM]	0.0	-0.7%[11.2 µM]	8.9%[11.4 µM]	-4.4%[11.2 µM]
COc1ccc(/C=N/Nc2ncc(Br)cn2)c(OC)c1	?	3.55µM*	-0.2	-1.4%	-9.2%	-1.5%
COc1ccc(C(=O)c2coc3c2C(=O)C(=O)c2ccccc2-3)cc1	13.2%[9.22 µM]	20.1%[10 µM]	-74.6*	-3.4%	?	-2.7%
Cc1ccccc1CNc1ncnc2c1ncn2[C@@H]1O[C@@H](CO)[C@H](O)[C@@H]1O	.	-39.0%[1.9 µM]	.	.	.	.
CCN(CC)S(=O)(=O)c1nnc(NC(=O)COc2cccc(C)c2)s1	.	.	.	-10.1%	.	3.16µM*[quencher]
O=C(C[n+]1ccc(Cc2ccccc2)cc1)Nc1ccc([N+](=O)[O-])cc1Cl	?	.	3.6	-6.3%	2.0%	0.3%
Cc1ccc(C(=O)c2ccc([N+](=O)[O-])cc2)cc1	-30.5%	11.7%	0.0	-8.2%	-4.1%	1.2%
CCN(CC)CCCNC(=O)c1ccc(-c2nc(CN3CCc4ccccc43)c(C)o2)cc1	.	.	.	1.5%	.	-4.2%
SMILES	HttQ103 aggreg	HTT ATP protect	Coupling enz	TRb SRC2 PPI	JMJD2E inh	TR SRC2 fluor cs
CCS(=O)(=O)c1c([N+](=O)[O-])ncn1C	3.55µM*	.	-0.9	-5.4%	-1.4%	-3.4%
S=c1[nH]nc(-c2n[nH]c3c2CCC3)n1/N=C/C=C/c1ccco1	11.7%[9.22 µM]	19.9%[10 µM]	0.4	-7.2%	28.2µM*	-6.4%
Nc1cc(-c2ccncc2)c[nH]c1=O	?	-27.1%	-73.1*	?	1.12µM*	-1.3%[201 µM]
O=S(=O)(c1ccc(Cl)cc1)c1snnc1-c1ccccc1	14.7%[9.22 µM]	-121.5%	-8.7	1.5%	8.3%	-2.5%
CCc1ccc(NC(=O)Cn2c(=O)nc(-c3ccccc3F)c3cc(Cl)ccc32)cc1	.	.	.	-5.4%	.	-2.8%
COc1ccccc1NC(=O)Cn1c(=O)n(-c2ccc(C)cc2)c(=O)c2ccc(C(=O)NCc3ccco3)cc21	.	.	.	-2.3%	.	0.2%
COc1ccc(CCN2C(=O)CC(N3CCOCC3)C2=O)cc1OC (centres undefined)	-10.5%	30.1%[10 µM]	2.0	-8.9%	-0.2%	-3.2%
C=C1c2cccc(O)c2C(O)=C2C(=O)[C@]3(O)C(O)=C(C(N)=O)C(=O)[C@@H](N(C)C)[C@@H]3[C@@H](O)[C@H]12	6.5%[9.22 µM]	24.0%[10 µM]	-2.3	-8.9%	?	31.6µM*[quencher]
Cc1ccc(S(=O)(=O)NCc2ccc3[nH]c(C)cc3c2)cc1	-3.8%	9.5%	-8.0	-0.5%	-1.5%	0.3%
COc1ccc(/C=C/C2=CCN(Cc3ccc(OC)cc3)CC2)cc1	-31.7%	-68.9%	5.0	5.4%	28.2µM*	2.7%
COC(=O)CCC(=O)OC1(C)C(=O)C=C2C=C(C3CC3)N(C(CO)CO)C=C2C1=O (centres undefined)	7.8%[9.22 µM]	-12.7%[10 µM]	-38.6*!	5.2%[11.2 µM]	?	1.4%[11.2 µM]
Cc1ccc(NS(=O)(=O)c2cc(NC(=O)C(C)Oc3ccccc3)ccc2C)c(C)c1 (centres undefined)	5.2%	-9.0%[10 µM]	-0.4	-2.4%	5.8%	-1.4%
O=C1S/C(=C\c2ccc(N3CCOCC3)o2)C(=O)N1Cc1c(F)cccc1Cl	21.0%	-33.5%	-40.6*	8.1%	-12.8%	2.6%
Fc1ccccc1N1CCN(c2ncnc3onc(-c4ccc(Cl)cc4)c23)CC1	.	.	.	3.8%	.	-0.7%

Source: PubChem (National Center for Advancing Translational Sciences (NCATS))
